For 18 compounds, AC50 and outcome results are on record in PubChem BioAssay (EPA / NIEHS).

Test [1] in a line: ATG_PXRE_CIS: Attagene CIS-FACTORIAL HepG2 Assay for human Pregnane X Receptor Element (PXRE) (AID 2282957). The settings on record: HepG2 Attagene CIS-FACTORIAL PXRE reporter, mRNA; actives raise or lower the signal. The essentials:
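Cis-element reporter mRNA in human hepatoma HepG2 cells is measured 24 h post-dosing by RT-PCR, primer-extension labeling and capillary electrophoresis; gain or loss of signal is fitted relative to DMSO.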

A short description of test [2]: ATG_PPRE_CIS: Attagene CIS-FACTORIAL HepG2 Assay for human Peroxisome Proliferator-activated Response Element (PPRE) (AID 2282958). The settings on record: HepG2 PPRE cis-element reporter, Attagene transcription factor profiling; actives raise or lower the signal. A digest of the protocol:
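HepG2 cells are transiently transfected with multiplexed cis-promoter reporter units to report endogenous PPAR activity. After 24 h dosing, reporter mRNA is read by RT-PCR and capillary electrophoresis. Fitting is bidirectional against DMSO.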

Test [3] in a line: ATG_RORE_CIS: Attagene CIS-FACTORIAL HepG2 Assay for human RAR-related Orphan Receptor Element (RORE) (AID 2282959). The settings on record: HepG2 Attagene cis-factorial RORE reporter, mRNA; actives raise or lower the signal. A digest of the protocol:
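HepG2 cells carrying transiently transfected cis-regulated reporter units; RORE-driven reporter mRNA quantified 24 h post-dosing by RT-PCR, 6-FAM primer extension, HpaI digestion and capillary electrophoresis. Bidirectional fit versus DMSO.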

Test [4] deals with Transcription factor Sp1 (Homo sapiens) (UniProt P08047). Briefly: ATG_Sp1_CIS: Attagene CIS-FACTORIAL HepG2 Assay for human Specificity Protein 1 (Sp1) (AID 2282961). The settings on record: HepG2 Sp1 cis-reporter transcription, actives raise or lower the signal. The essentials:
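HepG2 cells transiently transfected with multiplexed cis-regulated reporter constructs, chemical exposure 24 h. Reporter mRNA quantified by RT-PCR with capillary electrophoresis; bidirectional fit relative to DMSO.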

The nature of test [5]: ATG_SREBP_CIS: Attagene CIS-FACTORIAL HepG2 Assay for human Sterol Regulatory Element Binding (SREBP) (AID 2282962). Particulars: HepG2 Attagene cis-factorial SREBP reporter, mRNA; actives raise or lower the signal. The essentials:
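HepG2 cells transiently transfected with multiplexed cis-element reporter units report endogenous transcription factor activity. After 24 h of chemical exposure, reporter mRNA was quantified by RT-PCR, 6-FAM labelling, HpaI digestion and capillary electrophoresis; bidirectional fits used DMSO as baseline.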

The target of test [6] is Signal transducer and activator of transcription 3 (Homo sapiens) (UniProt P40763). Briefly: ATG_STAT3_CIS: Attagene CIS-FACTORIAL HepG2 Assay for human Signal Transducer and Activator of Transcription 3 (STAT3) (AID 2282963). The settings on record: HepG2, Attagene cis-factorial STAT3 reporter transcription; actives raise or lower the signal. A digest of the protocol: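 HepG2 cells transiently transfected with cis-element-driven multiple reporter transcription units; after 24 h chemical exposure, reporter mRNA measured by RT-PCR, 6-FAM primer-extension labelling, HpaI digestion and capillary electrophoresis. Bidirectional fitting versus DMSO baseline.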
Chain of Signal transducer and activator of transcription 3 (Homo sapiens) (P40763 whole entry, looked up): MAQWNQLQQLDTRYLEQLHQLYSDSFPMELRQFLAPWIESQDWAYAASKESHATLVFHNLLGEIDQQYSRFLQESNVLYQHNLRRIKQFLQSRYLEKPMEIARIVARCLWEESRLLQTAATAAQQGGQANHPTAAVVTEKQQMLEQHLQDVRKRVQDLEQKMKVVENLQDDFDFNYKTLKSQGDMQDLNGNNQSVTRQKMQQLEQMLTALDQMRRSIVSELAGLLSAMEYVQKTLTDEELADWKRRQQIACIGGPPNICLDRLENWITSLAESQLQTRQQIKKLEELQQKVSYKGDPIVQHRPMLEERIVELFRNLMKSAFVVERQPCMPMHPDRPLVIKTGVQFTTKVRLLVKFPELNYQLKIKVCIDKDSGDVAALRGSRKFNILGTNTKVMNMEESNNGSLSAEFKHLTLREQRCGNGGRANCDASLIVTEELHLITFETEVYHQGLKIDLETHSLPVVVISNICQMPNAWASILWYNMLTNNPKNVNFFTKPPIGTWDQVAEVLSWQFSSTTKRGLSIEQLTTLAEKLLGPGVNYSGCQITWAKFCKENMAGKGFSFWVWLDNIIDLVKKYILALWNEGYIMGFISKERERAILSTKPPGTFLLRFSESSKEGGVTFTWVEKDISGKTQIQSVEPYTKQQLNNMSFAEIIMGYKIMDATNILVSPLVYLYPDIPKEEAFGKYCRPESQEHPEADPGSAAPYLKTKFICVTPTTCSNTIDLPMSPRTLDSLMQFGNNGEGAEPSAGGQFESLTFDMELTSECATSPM

The nature of test [7]: ATG_TA_CIS: Attagene CIS-FACTORIAL HepG2 Assay for human TA Basal Promoter (AID 2282964). Particulars: HepG2 Attagene CIS-factorial TA basal promoter reporter; actives raise or lower the signal. A digest of the protocol:
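Multiplexed mRNA reporter assay, HepG2, 24 h. Reporter cDNA amplified, 6-FAM primer-extended, HpaI-cut, CE-sized; DMSO = negative control and baseline.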

Test [8] is described as follows: ATG_TCF_b_cat_CIS: Attagene CIS-FACTORIAL HepG2 Assay for human T-Cell-Factor with beta-catenin (TCF/b-cat) (AID 2282965). Particulars: HepG2 TCF/beta-catenin cis-reporter transcription, actives raise or lower the signal. A digest of the protocol:
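In this cis-format system, transfected HepG2 cells report endogenous transcription factor activity. Readout after 24 h exposure is reporter transcript abundance from RT-PCR and capillary electrophoresis, analysed for gain or loss of signal versus DMSO.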

A short description of test [9]: ATG_Sox_CIS: Attagene CIS-FACTORIAL HepG2 Assay for human SRY-box transcription factor (SOX) (AID 2282960). The settings on record: HepG2 Attagene cis-factorial SOX reporter, mRNA; actives raise or lower the signal. A digest of the protocol: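 HepG2 cells transiently transfected with multiple cis-regulated reporter units, then dosed for 24 h. Reporter mRNA quantified by RT-PCR, fluorescent labelling, HpaI digestion and capillary electrophoresis; bidirectional fit versus DMSO.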

The source made the active and inactive calls. Rule for the calls: active = hit-call score of the fitted dose curve at least 0.9, where 1 is the maximum; inactive = score below 0.9.

Chain of Transcription factor Sp1 (Homo sapiens) (P08047 whole entry, looked up): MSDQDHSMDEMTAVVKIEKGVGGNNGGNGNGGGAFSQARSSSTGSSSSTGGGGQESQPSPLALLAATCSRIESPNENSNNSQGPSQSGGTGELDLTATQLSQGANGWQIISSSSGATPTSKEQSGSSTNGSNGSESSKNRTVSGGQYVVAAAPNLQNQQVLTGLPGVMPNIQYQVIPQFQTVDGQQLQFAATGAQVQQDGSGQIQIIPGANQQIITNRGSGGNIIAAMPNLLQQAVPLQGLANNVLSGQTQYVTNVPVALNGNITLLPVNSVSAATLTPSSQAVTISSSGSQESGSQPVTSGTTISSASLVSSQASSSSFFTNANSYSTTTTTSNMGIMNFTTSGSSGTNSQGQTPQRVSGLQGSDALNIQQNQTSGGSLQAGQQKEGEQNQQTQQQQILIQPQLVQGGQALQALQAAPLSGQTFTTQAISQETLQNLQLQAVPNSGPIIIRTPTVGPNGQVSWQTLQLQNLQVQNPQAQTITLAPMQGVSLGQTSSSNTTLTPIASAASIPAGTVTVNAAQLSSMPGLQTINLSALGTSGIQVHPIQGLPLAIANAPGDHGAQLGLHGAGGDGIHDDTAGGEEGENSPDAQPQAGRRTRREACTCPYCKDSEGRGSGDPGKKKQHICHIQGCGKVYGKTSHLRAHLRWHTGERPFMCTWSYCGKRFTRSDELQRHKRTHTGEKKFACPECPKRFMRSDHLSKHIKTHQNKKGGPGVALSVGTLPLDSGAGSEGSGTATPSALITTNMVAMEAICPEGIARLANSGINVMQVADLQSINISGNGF

In the case of `C[C@H]1CCCC(=O)CCC/C=C/c2cc(O)cc(O)c2C(=O)O1`, the AC50 (usually the midpoint of the concentration-response curve, whichever way the signal moves) in test [1] was 0.665 µM (active). Further, the compound was called inactive in test [2], in test [3], in test [4], in test [5], in test [6] and in test [7]. In addition, in [8], the outcome was inactive.

With `CC(C)(c1ccc(OCC2CO2)cc1)c1ccc(OCC2CO2)cc1` (centres undefined), the AC50 in test [1] is 8.18 µM (active); in test [3], 33.4 µM (active); in test [5], 15.1 µM (active); in test [7] it was 33.4 µM (active); in [8], 49.7 µM (active). In addition, the result in [2], in test [4] and in test [6] was inactive.

In the case of `O=[N+]([O-])c1c(Cl)c(Cl)cc(Cl)c1Cl`, in [1], the AC50 was 18.2 µM (active). Also, the compound was classed as inactive in test [2], in test [3], in test [9], in test [4], in test [5] and in [6]. In addition, the call in test [7] and in test [8] was inactive.

Turning to `CC(C)c1ccc(CO)cc1`, the result in [1], in test [2], in [3], in test [9], in test [4] and in test [5] was inactive. Further, the outcome in test [6], in test [7] and in test [8] was inactive.

For the compound `CC(Br)C(=O)O` (centres undefined), the result in test [1], in [2], in test [3], in test [4], in test [5] and in test [6] was inactive. Further, the compound was classed as inactive in test [7] and in test [8].

Take `CCC(=O)c1ccccc1`: the compound was called inactive in [1], in [2], in test [3], in test [9], in [4] and in test [5]. For the same compound, the outcome in test [6], in [7] and in [8] was inactive.

In the case of `CC(C)c1cccc(C(C)C)c1O`, the AC50 in test [1] is 3.76 µM (active). The outcome in [2], in [3], in test [4], in test [5], in test [6] and in test [7] was inactive. In addition, the compound was classed as inactive in test [8].

Consider `Nc1ncc([N+](=O)[O-])s1`, for which the result in [1], in [2], in test [3], in test [4], in test [5] and in test [6] was inactive. Besides, the compound was called inactive in test [7] and in test [8].

Turning to `Cl/C=C\C[N+]12CN3CN(CN(C3)C1)C2`, the AC50 in test [1] is 45.2 µM (active); in test [8], 26 µM (active). Further, the outcome in test [3], in test [9], in test [4], in test [5], in test [6] and in test [7] was inactive.

On to `N#Cc1ccccn1`, for which the compound was called inactive in test [1], in test [3], in test [9], in [4], in [5] and in [6]. Besides, the call in [7] and in [8] was inactive.

As for `CCOC(=O)Nc1cccc(OC(=O)Nc2ccccc2)c1`, the AC50 in [1] is 100 µM (active). Also, the compound was called inactive in [2], in [3], in test [4], in test [5], in test [6] and in test [7]. In addition, the compound was classed as inactive in test [8].

`CCCCCCCCc1ccc(O)cc1`: the call in test [1], in [2], in test [3], in test [9], in test [4] and in test [5] was inactive. In addition, the result in [6], in test [7] and in test [8] was inactive.

On to `O=C1CCCN1`, for which the compound was classed as inactive in [1], in test [2], in [3], in test [9], in test [4] and in test [5]. Also, the compound was called inactive in test [6], in [7] and in test [8].

Take `COc1ccc(C=O)cc1OC`: the AC50 in test [1] was 32 µM (active). Further, the compound was called inactive in test [3], in [9], in test [4], in [5], in test [6] and in test [7]. Besides, the outcome in test [8] was inactive.

For `Oc1ccc(-c2ccccc2)cc1`, the result in test [1], in test [2], in [5], in test [6], in test [7] and in test [8] was inactive. The results for the AC50 in [3], in [9] and in [4] were 162 µM (active), 145 µM (active) and 147 µM (active), respectively.

As for `Clc1ccc(COC(Cn2ccnc2)c2ccc(Cl)cc2Cl)cc1` (centres undefined), the AC50 in [1] is 0.697 µM (active). Also, the compound was classed as inactive in [9], in test [4], in [5], in test [6], in [7] and in test [8].

Regarding `O=C(OC1CCCCC1)c1ccccc1C(=O)OC1CCCCC1`, the AC50 was 0.58 µM (active) in [1], 8.39 µM (active) in [3] and 29.1 µM (active) in test [7]. The compound was called inactive in test [9], in [4], in test [5], in [6] and in [8].

As to `CCCCCCCCSC(=O)Oc1cc(Cl)nnc1-c1ccccc1`, the AC50 in test [1] is 27.1 µM (active); in [7] it was 124 µM (active); in [8], 170 µM (active). Further, the compound was classed as inactive in [2], in test [3], in [4], in [5] and in [6].
